Source: PubChem
PLK1 PBD block: inhibitors of human PLK1 polo-box domain binding | P53350 | Plk1 PBD binding of FITC phosphopeptide, fluorescence polarization | Potency, µM, most hits filed as inhibitors | 2.8% of 360,000 active | AID 720504; note: series mostly up to about 57 µM; nearly all actives have a fitted effect of over 65% in size
USP2a block: inhibitors of human ubiquitin-specific protease USP2a; O75604; USP2 core, Ub-CHOP2 coupled fluorogenic reporter, 485/531; Potency, µM (series often up to 38.3 µM), most hits filed as inhibitors; 0.01% of 330,000 active; AID 463254
Target sequence (O75604 whole entry, looked up): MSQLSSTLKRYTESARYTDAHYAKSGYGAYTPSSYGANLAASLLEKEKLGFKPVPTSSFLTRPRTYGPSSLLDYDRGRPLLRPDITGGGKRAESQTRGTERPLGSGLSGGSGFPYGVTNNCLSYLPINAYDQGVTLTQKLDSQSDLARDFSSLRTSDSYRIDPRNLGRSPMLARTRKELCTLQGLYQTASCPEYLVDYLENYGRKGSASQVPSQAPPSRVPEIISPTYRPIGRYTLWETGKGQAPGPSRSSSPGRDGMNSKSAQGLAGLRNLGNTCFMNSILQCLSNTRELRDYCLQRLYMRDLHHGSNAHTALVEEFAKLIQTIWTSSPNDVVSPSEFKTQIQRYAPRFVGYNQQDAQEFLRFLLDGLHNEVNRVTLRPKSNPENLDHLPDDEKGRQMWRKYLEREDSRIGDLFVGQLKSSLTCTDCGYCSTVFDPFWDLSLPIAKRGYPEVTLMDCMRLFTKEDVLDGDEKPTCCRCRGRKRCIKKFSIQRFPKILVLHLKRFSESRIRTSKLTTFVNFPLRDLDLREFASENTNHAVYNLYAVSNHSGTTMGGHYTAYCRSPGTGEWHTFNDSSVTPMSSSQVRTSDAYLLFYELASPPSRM
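Cell-free coupled assay: 10nM USP2 core preincubated 30min RT with compound in Tris-HCl pH 8.0/CaCl2/CHAPS buffer, then 25nM Ub-CHOP2 and 25nM reporter substrate; fluorescence (Ex 485/Em 531) read after 60min RT, normalized to NEM inhibition, concentration-response curves fitted.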
GALK inhibitor: blocks human galactokinase activity. P51570. Purified GALK, Kinase-Glo residual ATP luminescence. Potency, µM (highest dose often 57.5 µM), most hits filed as inhibitors. 0.007% of 270,000 active
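Quantitative HTS: GALK 5 nM, ATP 35 uM, galactose 100 uM, 1 h room temperature, then luciferase-based ATP detection.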
FBPA coupling cs: inhibits coupling enzyme system, counter-screen for aldolase hits | coupling enzyme system counterscreen, AmpLite Red fluorescence | activity change, negative = inhibition, % at 58.2 µM, hits read low | 0.67% of 290,000 active; in the data active = activity change below about -30%
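Final compound at 57.5 uM, incubated 10 min at RT with coupling enzyme reagent (glyceraldehyde-3-phosphate), then 20 min with substrate and AmpLite Red detection. Fluorescence read at 525/598 nm; tests interference with the coupling assay, not aldolase inhibition.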
USP1-UAF1 inh: USP1/UAF1 (human) deubiquitinase inhibition; O94782; recombinant USP1/UAF1, Ub-Rhodamine cleavage fluorescence; AID 743255; Potency, µM (doses to about 57.1 µM), hits mostly inhibitors; 0.23% of 390,000 active; note: nearly all actives have a fitted effect of over 60% in size
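1 nM enzyme complex + cpd, 15 min RT; start with Ub-Rho 150nM final; kinetic fluorescence ex 480/em 540, 6 reads q60 s. Buffer 50mM HEPES pH 7.8, 0.5mM EDTA, 0.1 mg/ml BSA, 1mM TCEP, 0.01% Tween-20.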
VDR inh: vitamin D3 receptor (human) inhibition; P11473; VDR-SRC2-3 peptide fluorescence polarization, 2 h; 0.93% of 400,000 active; AID 504847; Potency, µM, actives largely listed as inhibitors
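Compounds are added to VDR with labelled SRC2-3 coactivator peptide and held 2 h at room temperature. Inhibition of the VDR–peptide interaction is then read as a change in fluorescence polarization.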
A number is an active result; - = inactive; ? = inconclusive; . = no result shown; ! = a repeat was not active. In the library only some 3.2% were active in any assay of this set; here they are far more common. Unless noted, calls come from the whole dose curve; as a rule, active = well fitted curve in the direction sought with a large enough effect; inconclusive = small, poorly fitted or top-dose-only effect, or another doubt; inactive = no such curve, though single readings can be large; an effect the other way counts as inactive or inconclusive.

SMILES | PLK1 PBD block | USP2a block | GALK inhibitor | FBPA coupling cs | USP1-UAF1 inh | VDR inh
CC(=O)c1nnn(-c2ccc([N+](=O)[O-])cc2C)c1C | 24µM | - | - | - | - | -
CN(C)S(=O)(=O)c1cccc(-n2sc3ccccc3c2=O)c1 | 1.2µM | - | - | - | - | 32µM
CC(=O)Nc1ccc(SC(Sc2ccc(NC(C)=O)cc2)c2ccccc2)cc1 | 17µM | . | . | . | - | -
C=CCc1cc(CN2CC(C)OC(C)C2)c(O)c(OC)c1 (stereo unspecified) | - | . | . | . | - | -
CCCCN1C(=O)C(NC(=O)c2ccc(C(C)(C)C)cc2)(C(F)(F)F)C(C(=O)OC)=C1C (stereo unspecified) | . | . | . | . | ? | -
O=C(O)c1cc(N2N=C(C(F)(F)F)/C(=C/C=C/c3ccco3)C2=O)ccc1Cl | 0.53µM | 10µM | - | - | 28µM | ?
CN(Cc1ccccc1)Cc1c(F)cccc1F | - | - | - | - | - | -
COc1ccc(NC(=O)c2ccc3ccccc3c2)cc1 | - | - | - | - | - | -
CC1(C)C(=O)C=C[C@]2(C)C1CC(=O)[C@]1(C)C2CC[C@@]2(C)C(c3ccoc3)OC(=O)C3O[C@@]321 (stereo partly specified) | . | . | . | - | . | 20µM
O=S(=O)(c1ccc(OC(F)(F)F)cc1)N1CCC(O)(c2cccc(C(F)(F)F)c2)CC1 | 27µM | - | - | - | - | ?
Cc1ccc(-c2cc(C(=O)N3CCOCC3)c3ccccc3n2)cc1 | ? | - | - | - | - | -
Cc1ccc2[nH]c3c(=O)n(CC(=O)N(C)c4cc(Cl)ccc4C)ncc3c2c1 | . | . | . | . | - | -
CC(C)C[C@H](NC(=O)CCn1nnc2ccccc2c1=O)C(=O)O | 19µM | - | - | - | - | -
S=C1NC2=C(CCC/C2=C\c2ccccc2)C(c2ccccc2)N1 (stereo unspecified) | ? | - | - | - | - | 89µM
O=C(CC[C@H]1O[C@@H](n2ccc(=O)[nH]c2=O)[C@H](O)[C@@H]1O)N[C@@H](Cc1ccccc1)C(=O)NCC1CCCO1 (stereo partly specified) | - | . | . | . | . | .
O=C(C(=O)N1CCN(c2ccncc2)CC1)c1cccc(Br)c1 | - | . | . | . | . | .
COC(=O)c1ccccc1NC1=C/C(=N\S(=O)(=O)c2cccs2)c2ccccc2C1=O | 19µM | - | - | - | 4µM | ?
Cc1ccc2nsnc2c1S(=O)(=O)Nc1cccc2nsnc12 | - | - | - | -34.0 | - | -
COc1ccccc1/C=C/C=N/NC(=O)CCC1C(=O)NN=C1C (stereo unspecified) | 26.7µM | - | - | - | - | -
CCOC(=O)C1CCCN(C(=O)CCNS(=O)(=O)c2ccc3c(c2)CCC(=O)N3)C1 (stereo unspecified) | 17µM | - | - | - | - | ?
Cc1cc(C)n(CC(=O)NC2CCCN(Cc3ccc(Cl)cc3)C2)n1 (stereo unspecified) | - | - | - | . | - | -
CCC(C)c1ccc(OCC(=O)Nc2ccc3[nH]c(=O)[nH]c3c2)cc1 (stereo unspecified) | - | - | - | - | - | ?
C=CCNC(=O)C1CC2Cn3c(nc4cc(C)c(C)cc43)C2N1C (stereo unspecified) | - | - | - | - | - | -
O=C(CSc1cccc[n+]1[O-])Nc1ccccc1C(F)(F)F | - | - | . | . | - | -
O=C(NCc1ccccc1)N1CCN(c2ccc(F)cc2)CC1 | 3µM | - | - | - | - | -
SMILES | PLK1 PBD block | USP2a block | GALK inhibitor | FBPA coupling cs | USP1-UAF1 inh | VDR inh
COC(=O)C1=NN(C(C)=O)C2(CC(=O)N(c3cccc(C)c3)C2=O)C1 (stereo unspecified) | - | - | - | - | - | -
Cc1ccc(CN2C(=O)N/C(=C/c3ccc4c(c3)n(C)c(=O)n4C)C2=O)cc1 | . | - | - | - | . | .
COc1cccc(N2CC(NC(=O)COc3ccccc3F)CC2=O)c1 (stereo unspecified) | . | . | . | . | ? | -
O=C(CCNC(=O)c1ccco1)Nc1ccc(Cl)cc1 | 29.9µM | - | - | - | - | -
Cc1ccccc1C(=O)Nc1cccc(N)c1 | - | - | - | - | - | -
CCOC(=O)N1CCN(C(=O)C[C@@H]2C[C@@]3(C(=O)OC)CCCCC=C3N(Cc3ccc4c(c3)OCO4)C2=O)CC1 | - | . | . | . | . | .
CCCCCCCCCCCCCCCC[N+](C)(C)CC | - | - | . | . | ? | -
CCOC(=O)c1c(NC(=S)NNS(=O)(=O)c2ccc(Br)cc2)sc2c1CCCCC2 | 26.7µM | - | - | . | - | ?
COc1ccc(/C=N/NC(=O)COc2ccc3ccccc3c2)c(C(=O)O)c1OC | 27µM | - | - | - | - | 79µM
O=C(CC1SC(=O)N(c2ccccc2)C1=O)Nc1ccccc1 (stereo unspecified) | 11µM | - | - | - | - | 22µM
Cc1ccc(C(=O)N/C(=C/c2ccco2)C(=O)NC2CCS(=O)(=O)C2)cc1 (stereo unspecified) | - | - | - | - | - | -
Cc1ccc(/C=C2/CNC/C(=C\c3ccc(C)cc3)C2=O)cc1 | . | . | . | - | . | 2µM
